CHX counter: affects cycloheximide protein synthesis inhibition readout, counter-screen | cell reporter, cycloheximide protein synthesis inhibition counterscreen | 300,000 compounds, 12% hits | max response, % | AID 2314; in the data active = max response mostly above about 13%, no sharp cut-off; inactive = mostly below about 14%; also: read at 38.3 µM for the half of the compounds with a filed dose; 0% is about no effect
FBPA Giardia inh: Giardia lamblia aldolase inhibition | 290,000 compounds, 0.71% hits | Potency, µM (doses to about 59.6 µM), inactives show at the top dose activity, negative = inhibition, usual class: inhibitors | A8B2U2 | purified Giardia FBPA; also: potency is read from the fitted curve at half-maximal effect; % is scaled to controls: 0 for no effect and ±100 for the full control effect; nearly all actives have a fitted effect of over 55% in size
Target sequence (A8B2U2 whole entry, looked up): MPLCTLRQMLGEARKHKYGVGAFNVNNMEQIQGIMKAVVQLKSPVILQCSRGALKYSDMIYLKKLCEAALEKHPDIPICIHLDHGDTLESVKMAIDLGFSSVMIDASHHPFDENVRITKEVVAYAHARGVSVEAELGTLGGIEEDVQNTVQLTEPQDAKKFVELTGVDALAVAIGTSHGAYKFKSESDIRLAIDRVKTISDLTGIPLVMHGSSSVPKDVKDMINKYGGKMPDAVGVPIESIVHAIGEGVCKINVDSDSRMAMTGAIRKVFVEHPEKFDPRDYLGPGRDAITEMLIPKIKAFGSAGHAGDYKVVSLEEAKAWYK
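Giardia FBPA (40 nM reagent) was preincubated 10 min at RT with compound (up to 57.5 uM final), then substrate plus GAPDH/TPI/NAD/arsenate coupling system with diaphorase/resazurin was added; resorufin fluorescence (525/598 nm) was read after 20 min.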
Shiga toxin inh: blocks Shiga toxin action in Vero cells. Vero cells, Shiga toxin protein synthesis inhibition reporter. inhibition, % at 38.7 µM. 290,000 compounds, 9.2% hits. AID 2315; in the data active = inhibition mostly above about 28%, no sharp cut-off; inactive = mostly below about 43%; also: 0% is about no effect
NS1 inh: influenza NS1 inhibition | AID 2326 | 270,000 compounds, 0.4% hits | Potency, µM (top dose mostly 46.1 µM), for the others: at the top dose activity, positive = more growth; calls by dose curve; also: potency is read from the fitted curve at half-maximal effect; actives are rising curves; nearly all actives have a fitted effect of over 50% in size
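S. cerevisiae expressing influenza A NS1, grown in glucose, washed, then diluted 1:100 into pH 6.0 -URA galactose medium with 23 nl compound. Growth recovery read as OD600; NS1-free strain serves as control.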
LmPK inhibitor: inhibitors of Leishmania mexicana pyruvate kinase; purified LmPK, Kinase-Glo ATP luminescence, 1 h; Potency, µM (doses to about 57.5 µM), for the others: top-dose activity change, negative = inhibition, most hits filed as inhibitors; 290,000 compounds, 0.37% hits; also: potency is read from the fitted curve at half-maximal effect; % is scaled to controls: 0 for no effect and ±100 for the full control effect
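Purified LmPK (0.1 nM) with 0.5 mM PEP and 0.1 mM ADP in imidazole buffer pH 7.2 with MgCl2/KCl, 1 h at room temperature. ATP formed was read by luciferase luminescence and normalized to no-enzyme and uninhibited controls.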
Starred values were filed as active, the others as inactive; ? = inconclusive; / = no result shown; + = active, no number; [ ] = dose if it differs, or a comment. Compounds with a hit are over-represented: about 14% of the library has one in this group of screens. Unless noted, calls follow the shape of the dose curve; as a rule, active = well fitted curve in the direction sought with a large enough effect; inconclusive = small, poorly fitted or top-dose-only effect, or another doubt; inactive = no such curve, though single readings can be large; an effect the other way counts as inactive or inconclusive.

SMILES	CHX counter	FBPA Giardia inh	Shiga toxin inh	NS1 inh	LmPK inhibitor
C/C(=N\Nc1ccc(Cl)c(C(=O)O)c1)c1ccc(N2CCOCC2)cc1	118.2*	6.2%	155.8*	5.8%	0.0%
COc1cc(OC)cc(C(=O)NC(=S)N(Cc2ccccc2)C(C)C)c1	-3.2	21.2%	20.4	?	1.5%
Fc1ccc(N/N=C/c2cccnc2)c(F)c1	31.3*	3.6%	73.1*	/	-2.2%
CO[C@@H]1COC(=O)[C@H]2CCCN2C(=O)[C@@H](C)COC(=O)C/C=C\[C@H]1C	/	2.7%[12.9 µM]	/	/	/
CCCCNC(=O)c1cc(-c2ccc(F)cc2)on1	34.7*	3.6%	51.8*	-4.2%	-0.7%
CCc1ccccc1NC(=O)CN(C)C(=O)CSc1nnc(Nc2ccc(C)cc2)s1	-1.3	-4.6%	-9.0	-29.0%	1.6%
CC1(c2ccc3ccccc3c2)NC(=O)N(CC(=O)N2CCN(c3ccccc3O)CC2)C1=O (stereo not given)	-2.8	/	-23.6	19.7%	-11.4%
N#CCCn1nnc2ccccc21	3.5	4.2%	-16.7	-4.7%	5.2%
CN(Cc1ccco1)c1ncncc1-c1ccccc1Cl	/	-12.6%	/	/	/
Cc1ccc(NC(=O)CC2COc3ccccc3O2)cc1 (stereo not given)	30.8*	-3.1%	53.7*	-30.2%	-3.4%
CCCCn1c(N)c(N(CC(C)C)C(=O)CCC2CCCCC2)c(=O)[nH]c1=O	-2.4	/	12.0	12.9%	-3.9%
CCOC(=O)c1ccccc1NC1c2ccccc2C(=O)N1c1ccc(C)cn1 (stereo not given)	21.3*	0.3%	38.7	-85.4%	-22.4%
N/C(=N\OC(=O)CCCOc1ccccc1)c1cccc([N+](=O)[O-])c1	-2.5	-2.6%	13.4	/	-1.3%
COc1cccc(CN2CC(C(=O)N(C)Cc3ccc(C)cc3)CCC2=O)c1 (stereo not given)	43.3*	9.7%	29.4	-10.6%	-1.2%
C=CCC(C)(NCc1ccccc1)C(=O)OCC (stereo not given)	/	6.6%	/	/	/
Nc1cc(Nc2ccc(Br)cc2)nc(N)n1	40.4*	-9.5%	69.7*	2.5%	-2.6%
CN=Cc1sc2ccccc2c1O	18.7*	-0.3%	32.7	-31.1%	-2.7%
O=C(O)CN(CC(=O)O)c1ccccc1	/	/	/	1.8%	/
O=C(NC(=S)Nc1nc(-c2ccc([N+](=O)[O-])cc2)cs1)c1ccco1	18.2*	/	51.0*	17.2%	-3.6%
CCCCOc1ccc(NC(=O)c2cc(F)c(F)cc2Cl)cc1	10.0	2.0%	22.2	-9.7%	-0.8%
O[C@@H]1COC(Nc2ccc(N=Nc3ccccc3)cc2)C[C@@H]1O (stereo not given in full)	61.9*	-0.1%	94.9*	-8.2%	-3.9%
Cc1nc(NC(=O)CC(C)C)sc1-c1csc(Nc2ccc(Cl)cc2)n1	1.8	-1.3%	-15.4	23.1%	-3.6%
c1ccc(N=P(N2CCOCC2)(N2CCOCC2)N2CCOCC2)cc1	-2.2	2.1%	-6.8	1.2%	0.8%
O=C(N/N=C/c1ccccn1)c1cc(C2CC2)nc2ccccc12	-8.0	8.3%	1.9	-13.2%	-0.6%
CCCCNC(=S)NNC(=O)c1nn(C)c(C)c1Cl	28.8*	27.3%	73.7*	-3.3%	-0.8%
SMILES	CHX counter	FBPA Giardia inh	Shiga toxin inh	NS1 inh	LmPK inhibitor
COc1ccc(-c2noc(N3CCCC(C(=O)Nc4ccccc4F)C3)n2)cc1 (stereo not given)	6.4	3.8%	1.6	-7.6%	-0.5%
CCOC(=O)C(C)N1C(=O)S/C(=C/c2cc(C)n(-c3ccccn3)c2C)C1=O (stereo not given)	31.1*	-26.8%	114.3*	-5.8%	7.4%
COc1nc(C)nc2c1sc1nc3c(cc12)COC(C)(C)C3	34.2*	-7.9%	58.3	0.8%	?
COc1ccc(NC(=O)c2ccc3ncsc3c2)c2ccccc12	3.9	/	17.4	-5.9%	-3.4%
CCCCCC(=O)N/N=C(\C)c1ccc(N2CCCCC2)cc1	47.7*	7.3%	57.7*	27.7%	-1.7%
COc1ccc2[nH]c(C(=O)NCCN3CCCCC3)cc2c1	-2.5	-21.3%	-14.6	6.8%	4.2%
CC/C=C\C/C=C\C/C=C\C/C=C\C/C=C\C/C=C\CCC(N)=O	/	-2.2%	/	/	/
CC1CC(C)CN(CCCNC(=O)CN2C(=O)c3cccnc3Oc3ccc(Cl)cc32)C1 (stereo not given)	-2.7	/	-14.8	0.3%	9.2%
CCN(CC)S(=O)(=O)c1ccc(/C=C/C(=O)Nc2ccc(F)c(F)c2F)cc1	35.9*	-2.2%	38.1*	2.0%	4.2%
CC(=O)NCCc1nc2ccccc2n1CCc1ccccc1	-1.8	1.0%	-22.7	7.3%	-2.0%
O=S(=O)(Nc1nc(-c2ccccc2)cs1)c1cc(Cl)ccc1Cl	-1.1	3.9%	-4.7	-74.4%	0.4%
O=C1C(C=NC2CC2)=C(O)c2ccccc21	37.1*	-3.9%	56.6*	-24.2%	-22.0%
O=c1c(-c2ccc(Cl)cc2)nc2cnc(N3CCOCC3)nc2n1Cc1ccc(F)cc1	/	8.4%	/	/	/
COc1ccc2c(c1)CCC/C2=N\NC(=O)c1ccoc1C	85.7*	0.2%	+	20.9%	0.2%
CC(C)(C)c1ccc(OC2C(O)COC2/C=C/C#Cc2ccccc2)cc1 (stereo not given)	/	-12.1%[12.9 µM]	/	/	/
CCCNC(=O)c1nnsc1S(=O)(=O)c1ccc(Cl)cc1	27.0*	-0.7%	29.6	/	0.1%
COc1ccc(OCCC(=O)Nc2ccccc2)cc1	16.9*	-5.5%	26.2*	6.1%	-3.7%
Nc1c(SCCC(=O)O)ccc2c1C(=O)c1ccccc1C2=O	21.4*	0.2%	36.5	-38.3%	-28.3%
CC(C)=CCC1=C(O)[C@](O)(CC=C(C)C)C(=O)C(C(=O)CC(C)C)=C1O	/	-8.5%	/	/	/
C(=N\Nc1ncnc2sc3c(c12)CCC3)/c1cccs1	-3.6	1.8%	-19.7	-47.1%	-1.1%
Cc1ccc(SCC(=O)OCC(=O)NC2(C#N)CCCCC2)cc1	5.4	/	-4.8	-3.7%	-6.4%
CCCCNC(=O)c1cc2cc(OC)ccc2[nH]1	13.8*	-1.7%	22.7	2.9%	-1.6%
COc1cc(/C=N/NC(=O)c2cccc([N+](=O)[O-])c2)ccc1OC(=O)c1ccco1	7.2	-7.1%	40.2*	/	-2.9%
C[C@@](Br)(C(=O)O)[C@H](Br)C(=O)O	/	/	/	-1.4%	/
COc1cc(NC(=O)c2cc(OC)c(OC)c(OC)c2)ccc1NC(=O)c1cccs1	0.6	/	-42.1	17.4%	-0.6%
SMILES	CHX counter	FBPA Giardia inh	Shiga toxin inh	NS1 inh	LmPK inhibitor
Cc1ccsc1/C=N\NC(=O)Cn1nnc2ccccc21	14.7	5.4%	-1.3	5.7%	-0.8%
O=C(NC(=S)Nc1nc(-c2ccc(Br)cc2)cs1)c1ccco1	0.7	-9.2%	25.5	/	3.9%
Cc1nn2c3c(cnc2c1-c1ccccc1)C(=O)CCC3	1.6	-0.6%	5.2	-4.5%	1.4%
NS(=O)(=O)c1ccc(CCNC(=O)c2cc(-c3cc(Cl)ccc3O)n[nH]2)cc1	-3.0	-1.6%	-7.1	-1.6%	6.2%
O=C(c1ccco1)N1CCN(C(=S)Nc2ccc(Br)cc2Cl)CC1	6.4	/	-5.6	-20.0%	0.2%
Cc1ccc(Cn2cccc(-c3nc4ccccc4s3)c2=O)cc1	43.4*	-3.4%	70.3*	4.2%	-1.3%
COc1ccc(-c2cc(C(=O)N3CCCC3)c3ccccc3n2)cc1	36.4*	-6.1%	44.8*	-29.6%	0.4%
